Test results published in PubChem BioAssay (Tox21).
Inconclusive results are not listed. The source made the active and inactive calls. Calls follow the shape of the dose curve; as a rule, active = well fitted curve in the direction sought with a large enough effect in the repeat runs; inconclusive = weak or mixed curves; inactive = no such curve, though single readings can be large; an effect the other way counts as inactive or inconclusive.

Key:
[1] = qHTS RealTime-Glo MT Cell Viability Assay in HepG2 cells - 40 hour (AID 1224870); also: nearly all actives have a fitted effect of over 50% in size
Summary of the method: (§1)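 Real-time viability: cells seeded at 600 per well together with NanoLuc and cell-permeant prosubstrate, compounds added after 5 h incubation. Luminescence tracked at 0, 8, 16, 24, 32 and 40 h of exposure.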

[2] = qHTS RealTime-Glo MT Cell Viability Assay in HepG2 cells - 8 hour (AID 1224873); also: nearly all actives have a fitted effect of over 55% in size
Summary of the method: as §1

[3] = qHTS RealTime-Glo MT Cell Viability Assay in HEK293 cells - 40 hour (AID 1224874); settings: RealTime-Glo luminescence; max response: hits give low values; also: nearly all actives have a fitted effect of over 50% in size; also: potency is read from the fitted curve at half-maximal effect
Summary of the method: (§2)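 Real-time viability in HEK293: signal arises when living cells convert a prosubstrate for NanoLuc in the medium, so luminescence tracks viable cell number. Compound (23 nL, DMSO) added 5 h post-seeding; kinetic reads at 0–40 h, 37 C.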

[4] = A CellTox Green Cytotoxicity Assay to monitor cytotoxicity in HEK293 cells - 24 hour (AID 1224875); also: nearly all actives have a fitted effect of over 45% in size; also: potency is read from the fitted curve at half-maximal effect
Summary of the method: (§3)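 Cells (HEK293, 600/well) and dye reagent are dispensed together. After 5 h at 37 C, 23 nL compound is pinned in. Plates stay at 37 C for 40 h with fluorescence read at 0h, 8h, 16h, 24h, 32h and 40h.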

[5] = A CellTox Green Cytotoxicity Assay to monitor cytotoxicity in HepG2 cells - 16 hour (AID 1224876); also: nearly all actives have a fitted effect of over 45% in size; also: potency is read from the fitted curve at half-maximal effect
Summary of the method: (§4)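 Cells and non-lytic dye reagent are dispensed together (600 HepG2 cells/well) and incubated 5 h before DMSO compound transfer. Kinetic fluorescence is then recorded in the same wells during 40 h at 37 C.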

[6] = qHTS RealTime-Glo MT Cell Viability Assay in HepG2 cells - 32 hour (AID 1224877); also: nearly all actives have a fitted effect of over 55% in size
Summary of the method: (§5)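 HepG2 cells were seeded at 600 cells/well together with NanoLuc luciferase and a cell-permeant prosubstrate, preincubated 5 h at 37 C/5% CO2, then pin-dosed with compounds in DMSO. Nonlytic luminescence from viable cells was read at each time point.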

[7] = A CellTox Green Cytotoxicity Assay to monitor cytotoxicity in HepG2 cells - 24 hour (AID 1224878); also: nearly all actives have a fitted effect of over 45% in size; also: potency is read from the fitted curve at half-maximal effect
Summary of the method: as §4

[8] = A CellTox Green Cytotoxicity Assay to monitor cytotoxicity in HepG2 cells - 40 hour (AID 1224879); also: nearly all actives have a fitted effect of over 40% in size; also: potency is read from the fitted curve at half-maximal effect
Summary of the method: as §4

[9] = qHTS RealTime-Glo MT Cell Viability Assay in HEK293 cells - 0 hour (AID 1224880); also: top concentration of the series differs between compounds; nearly all actives have a fitted effect of over 45% in size
Summary of the method: as §2

[10] = A CellTox Green Cytotoxicity Assay to monitor cytotoxicity in HEK293 cells - 32 hour (AID 1224881); also: nearly all actives have a fitted effect of over 40% in size
Summary of the method: as §3

[11] = A CellTox Green Cytotoxicity Assay to monitor cytotoxicity in HepG2 cells - 0 hour (AID 1224882); also: nearly all actives have a fitted effect of over 35% in size
Summary of the method: as §4

[12] = A CellTox Green Cytotoxicity Assay to monitor cytotoxicity in HepG2 cells - 32 hour (AID 1224883); also: nearly all actives have a fitted effect of over 50% in size; also: potency is read from the fitted curve at half-maximal effect
Summary of the method: as §4

[13] = A CellTox Green Cytotoxicity Assay to monitor cytotoxicity in HEK293 cells - 8 hour (AID 1224884); also: nearly all actives have a fitted effect of over 35% in size
Summary of the method: as §3

[14] = qHTS RealTime-Glo MT Cell Viability Assay in HepG2 cells - 16 hour (AID 1224885); also: nearly all actives have a fitted effect of over 50% in size
Summary of the method: as §5

[15] = qHTS RealTime-Glo MT Cell Viability Assay in HEK293 cells - 24 hour (AID 1224886); also: nearly all actives have a fitted effect of over 50% in size; also: potency is read from the fitted curve at half-maximal effect
Summary of the method: (§6)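 HEK293 cells were seeded at 600 cells/well together with NanoLuc luciferase and cell-permeant prosubstrate, preincubated 5 h at 37 C/5% CO2, then given compound in DMSO by pintool. Luminescence from viable-cell prosubstrate reduction was read repeatedly over 40 h.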

[16] = qHTS RealTime-Glo MT Cell Viability Assay in HEK293 cells - 8 hour (AID 1224887); also: nearly all actives have a fitted effect of over 50% in size; also: potency is read from the fitted curve at half-maximal effect
Summary of the method: as §2

[17] = A CellTox Green Cytotoxicity Assay to monitor cytotoxicity in HEK293 cells - 16 hour (AID 1224888); also: nearly all actives have a fitted effect of over 35% in size; also: potency is read from the fitted curve at half-maximal effect
Summary of the method: as §3

[18] = qHTS RealTime-Glo MT Cell Viability Assay in HepG2 cells - 0 hour (AID 1224889); also: nearly all actives have a fitted effect of over 50% in size
Summary of the method: as §5

[19] = qHTS RealTime-Glo MT Cell Viability Assay in HEK293 cells - 16 hour (AID 1224872); also: nearly all actives have a fitted effect of over 50% in size; also: potency is read from the fitted curve at half-maximal effect
Summary of the method: as §6

[20] = A CellTox Green Cytotoxicity Assay to monitor cytotoxicity in HEK293 cells - 40 hour (AID 1224871); also: nearly all actives have a fitted effect of over 45% in size
Summary of the method: as §3
% is scaled to controls: 0 for no effect and ±100 for the full control effect.

CCOc1ccc(OCC)c(Cl)c1
inactive: Potency [1] | outcome [2] | max response [3] 5.94% | Potency [4] | Potency [5] | Potency [6] | Potency [7] | Potency [8] | outcome [9] | Potency [10] | Potency [11] | Potency [12] | Potency [13] | outcome [14] | Potency [15] | Potency [16] | Potency [17] | Potency [18]

NC1=NCC2c3ccccc3Cc3ccccc3N12 (stereo unspecified)
inactive: Potency [1] | Potency [19] | outcome [2] | max response [3] -13.1% | Potency [4] | Potency [5] | Potency [6] | Potency [7] | Potency [8] | outcome [9] | Potency [10] | Potency [11] | Potency [12] | Potency [13] | outcome [14] | Potency [16] | Potency [18]

CN1CCN(c2c(F)cc3c(=O)c(C(=O)O)cn(CCF)c3c2F)CC1
inactive: Potency [1] | Potency [19] | outcome [2] | Potency [5] | Potency [6] | Potency [7] | Potency [8] | outcome [9] | Potency [11] | outcome [14] | Potency [15] | Potency [16] | Potency [18]
active: Potency [4] 5.35 µM | Potency [17] 5.35 µM

CC1=C(CC(=O)O)c2cc(F)ccc2/C1=C\c1ccc(S(C)(=O)=O)cc1
inactive: Potency [20] | Potency [19] | outcome [2] | max response [3] 8.4% | Potency [4] | Potency [5] | Potency [6] | Potency [7] | Potency [8] | outcome [9] | Potency [10] | Potency [11] | Potency [12] | Potency [13] | outcome [14] | Potency [15] | Potency [16] | Potency [17] | Potency [18]

Cc1ccc(C(C)C)cc1O
inactive: Potency [1] | Potency [19] | outcome [2] | max response [3] -12% | Potency [4] | Potency [6] | outcome [9] | Potency [11] | Potency [13] | outcome [14] | Potency [15] | Potency [16] | Potency [18]

CC1=C2[C@H](/C=C(\C)C(=O)O)CC[C@@H](C)[C@H]2CC1
inactive: Potency [1] | outcome [2] | Potency [5] | Potency [6] | Potency [7] | Potency [8] | outcome [9] | Potency [11] | Potency [12] | outcome [14] | Potency [18]
active: Potency [19] 36 µM | Potency [15] 36 µM | Potency [16] 25.5 µM

CCc1cc(Cl)c(OC)c(C(=O)NC[C@@H]2CCCN2CC)c1O
inactive: Potency [20] | Potency [19] | outcome [2] | max response [3] -13.1% | Potency [4] | Potency [5] | Potency [6] | Potency [7] | Potency [8] | outcome [9] | Potency [10] | Potency [11] | Potency [12] | Potency [13] | outcome [14] | Potency [15] | Potency [16] | Potency [17] | Potency [18]

Cc1ccsc1C(=CCCN1CCC[C@@H](C(=O)O)C1)c1sccc1C
inactive: Potency [1] | Potency [19] | outcome [2] | max response [3] 2.02% | Potency [4] | Potency [5] | Potency [6] | Potency [7] | Potency [8] | outcome [9] | Potency [10] | Potency [11] | Potency [12] | Potency [13] | outcome [14] | Potency [16] | Potency [17] | Potency [18]

CC/C=C\CCOC(=O)CCCCC
inactive: Potency [1] | max response [3] -9.86% | Potency [4] | Potency [5] | Potency [6] | Potency [8] | outcome [9] | Potency [12] | Potency [15] | Potency [16] | Potency [17]

CCCCCCOc1ccc(N)cc1
active: Potency [4] 49 µM | Potency [16] 19.5 µM
inactive: Potency [1] | outcome [2] | Potency [6] | outcome [9] | Potency [10] | Potency [11] | Potency [13] | outcome [14] | Potency [17] | Potency [18]

Cc1onc(-c2ccccc2)c1C(=O)Cl
inactive: Potency [1] | outcome [2] | max response [3] 5.64% | Potency [4] | Potency [6] | outcome [9] | Potency [10] | Potency [11] | Potency [13] | outcome [14] | Potency [15] | Potency [16] | Potency [17] | Potency [18]

CCCCOc1cc(C(=O)NCCN(CC)CC)c2ccccc2n1
inactive: Potency [1] | outcome [2] | Potency [4] | Potency [6] | outcome [9] | Potency [10] | Potency [11] | Potency [13] | outcome [14] | Potency [18]
active: Potency [7] 21.3 µM | Potency [8] 23.9 µM | Potency [12] 23.9 µM

CCOC(=O)COc1ccc2c(c1)CC(NCC(O)c1cccc(Cl)c1)CC2 (stereo unspecified)
inactive: Potency [1] | Potency [19] | outcome [2] | max response [3] -17.8% | Potency [6] | Potency [11] | outcome [14] | Potency [15]
active: Potency [5] 44 µM

CCC(=O)c1ccc2c(c1)N(CCCN(C)C)c1ccccc1S2
active: Potency [19] 10.7 µM | Potency [3] 19 µM | Potency [15] 10.7 µM | Potency [16] 9.52 µM
inactive: Potency [1] | outcome [2] | Potency [4] | Potency [6] | outcome [9] | Potency [10] | Potency [11] | Potency [13] | outcome [14] | Potency [17]

CC(C)C[C@H](NC(=O)OCC1c2ccccc2-c2ccccc21)C(=O)O
inactive: Potency [1] | Potency [19] | outcome [2] | Potency [4] | Potency [5] | Potency [6] | Potency [7] | outcome [9] | Potency [10] | Potency [11] | Potency [13] | outcome [14] | Potency [15] | Potency [16] | Potency [17]

CCCCCCCCOC(=O)CCCCCCCCC(=O)OCCCCCCCC
inactive: Potency [1] | Potency [19] | outcome [2] | max response [3] 6.02% | Potency [4] | Potency [6] | Potency [7] | Potency [8] | outcome [9] | Potency [10] | Potency [11] | Potency [12] | Potency [13] | outcome [14] | Potency [15] | Potency [16] | Potency [17] | Potency [18]

CC(C)C(=O)OCC(C)(C)C(O)C(C)C (stereo unspecified)
inactive: Potency [1] | outcome [2] | max response [3] 8.54% | Potency [4] | Potency [5] | Potency [6] | Potency [7] | outcome [9] | Potency [10] | Potency [11] | Potency [12] | Potency [13] | outcome [14] | Potency [15] | Potency [16] | Potency [17] | Potency [18]
